Compound activity deposited in PubChem by National Center for Advancing Translational Sciences (NCATS).
HTT ATP protect: protects HTT-Q103 PC12 cells, measured by ATP. PC12 HTT-Q103 induced, cytoprotection, ATP luminescence, 40 h. Potency, µM (top dose mostly 56.4 µM), for the others: cytoprotection (ATP increase), most hits filed as activators. 230,000 tested, 0.14% active; note: potency is the fitted concentration of half-maximal effect; % of control where 0% means no effect; nearly all actives have a fitted effect of over 45% in size
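Quantitative HTS on tebufenozide-induced (100 nM) PC12 cells expressing HTTQ103 exon 1–GFP; compounds tested as a concentration series; survival measured via cellular ATP.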
HPGD block: inhibitors of human 15-hydroxyprostaglandin dehydrogenase (HPGD). 150,000 tested, 4.3% active. P15428. purified HPGD, NADH fluorescence kinetic, PGE2 substrate. Potency, µM, for the others: at the highest dose activity change, negative = inhibition, hits mostly inhibitors. AID 894; active = well fitted inhibition curve with a large enough effect, not every such curve was filed as active; inconclusive = small, poorly fitted or top-dose-only effect, or another doubt; inactive = no such curve, though single readings can be large or run the other way; note: potency is the fitted concentration of half-maximal effect; % is set by controls: 0 for no effect and ±100 for the full control effect
Target sequence (P15428 whole entry, looked up): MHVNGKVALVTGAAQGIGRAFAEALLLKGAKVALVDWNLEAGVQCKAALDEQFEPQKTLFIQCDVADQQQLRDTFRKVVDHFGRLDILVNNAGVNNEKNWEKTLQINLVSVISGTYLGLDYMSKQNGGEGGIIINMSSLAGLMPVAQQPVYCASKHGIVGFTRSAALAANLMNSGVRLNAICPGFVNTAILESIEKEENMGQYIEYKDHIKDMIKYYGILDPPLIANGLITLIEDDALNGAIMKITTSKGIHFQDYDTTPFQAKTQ
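20 nM HPGD preincubated 15 min at room temperature with compound in 50 mM Tris-HCl pH 8, 0.01% Tween 20. Started with 1 mM NAD+ and 30 uM prostaglandin E2; NADH fluorescence (360/450 nm) read 5 times over 30-s intervals, last minus first.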
RGS12 GoLoco inh: RGS12 GoLoco-Gai1 interaction inhibition; Potency, µM (series often up to 61.6 µM), without a hit: top-dose activity, negative = inhibition, usual class: inhibitors; P63096; AID 880; Gai1:RGS12 GoLoco peptide FP, rhodamine, 10 min; 230,000 tested, 0.44% active; active = well fitted inhibition curve with a large enough effect, not every such curve was filed as active; inactive = no such curve, though single readings can be large or run the other way; note: potency is the fitted concentration of half-maximal effect; % is set by controls: 0 for no effect and ±100 for the full control effect; nearly all actives have a fitted effect of over 30% in size
Target sequence (P63096 whole entry, looked up): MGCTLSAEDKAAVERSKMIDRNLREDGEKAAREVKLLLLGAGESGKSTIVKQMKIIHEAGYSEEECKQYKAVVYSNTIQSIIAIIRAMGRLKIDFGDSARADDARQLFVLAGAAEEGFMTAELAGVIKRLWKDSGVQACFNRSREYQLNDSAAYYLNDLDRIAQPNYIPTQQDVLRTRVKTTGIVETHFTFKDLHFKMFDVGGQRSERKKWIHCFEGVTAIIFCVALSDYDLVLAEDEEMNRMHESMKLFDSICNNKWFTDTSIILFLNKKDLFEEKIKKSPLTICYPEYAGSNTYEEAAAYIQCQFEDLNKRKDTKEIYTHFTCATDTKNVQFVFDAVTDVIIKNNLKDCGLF
ALDH1A1 inh: blocks purified human ALDH1A1 activity; 220,000 tested, 7.3% active; Purified ALDH1A1, NADH fluorescence, propionaldehyde substrate; Potency, µM (top dose mostly 75.3 µM), inactives show top-dose activity, negative = inhibition, actives largely listed as inhibitors; P00352; active = well fitted inhibition curve with a large enough effect, not every such curve was filed as active; inconclusive = small, poorly fitted or top-dose-only effect, or another doubt; inactive = no such curve, though single readings can be large or run the other way;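 note: potency is the fitted concentration of half-maximal effect; plate controls were no enzyme wells and a reference inhibitor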
HTT aggregate: reduces HttQ103-GFP aggregates in PC12 cells; PC12 HttQ103-GFP aggregates, Acumen cytometry, 40 h; Potency, µM (top dose mostly 46.1 µM), for the others: at the highest dose activity change, negative = inhibition, actives largely listed as inhibitors; 220,000 tested, 1.1% active; AID 1688; note: potency is the fitted concentration of half-maximal effect; % is set by controls: 0 for no effect and ±100 for the full control effect; nearly all actives have a fitted effect of over 60% in size
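Read-out: GFP aggregate count by laser scanning cytometer (488 nm excitation, 500-530 nm emission, 1–25 µm objects >6 SD above background). Cells: PC12, inducible HTTex1-Q103-GFP, 100 nM tebufenozide; compounds titrated.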
PNC inhibitor: inhibitors of perinucleolar compartment assembly | PC3M PTB-GFP, PNC prevalence imaging, 16 h; hits give low values | activity change (PNC), negative = inhibition, % at 10 µM | 140,000 tested, 3.1% active | AID 2417;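 active = readout at or below -70, meaning at least 70% loss of cells showing the perinucleolar compartment, a nuclear body marking cancer cells; inconclusive = readout between -30 and a set limit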;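 note: plate controls were DMSO wells for no effect and camptothecin positive control wells for full effect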
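Read-out is percentage of cells bearing a perinucleolar compartment, from automated 20x imaging of fixed, Hoechst-stained PC3M PTB-GFP cells. Cells were seeded 4 h, then exposed 16 h to compound (23 nl of library stock) in duplicate plates.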
* marks the source's active call; other numbers are inactive results; ? = inconclusive; / = no result shown; [ ] = remark or other dose. Only some compounds are listed: those with a hit (about 11% of all), similar ones and a draw of the others. Unless noted, calls come from the whole dose curve; as a rule, active = well fitted curve in the direction sought with a large enough effect; inconclusive = small, poorly fitted or top-dose-only effect, or another doubt; inactive = no such curve, though single readings can be large; an effect the other way counts as inactive or inconclusive.

SMILES	HTT ATP protect	HPGD block	RGS12 GoLoco inh	ALDH1A1 inh	HTT aggregate	PNC inhibitor
Cc1nn(Cc2c(Cl)cccc2Cl)c(C)c1NC(=O)CCCn1nc([N+](=O)[O-])c(Cl)c1C	24.0%[10 µM]	-4.2%	-13.0%	6.31µM*	-8.1%	65.3
O=C1O[C@@H]([C@H](O)[C@H](O)[C@H](O)CO)[C@@H](O)[C@@H]1O	-7.9%[10 µM]	-10.6%	3.9%[14.2 µM]	-9.2%[13.5 µM]	/	/
Cc1ccc(NC2CC(=O)N(c3ccc(C)cc3)C2=O)cc1 (stereo not given)	11.2%	-8.4%	2.6%	3.8%	7.6%	47.7
N#Cc1c(N)nc(SCC(=O)C23CC4CC(CC(C4)C2)C3)c(C#N)c1-c1ccc(Cl)cc1	-43.6%	?	13.5%	?	21.4%	26.9
O=c1oc2cc(N=Cc3ccc4c(c3)OCO4)ccc2c2ccccc12	-4.4%[10 µM]	-13.9%	4.5%[14.2 µM]	?	/	/
CCN(CC)C(=O)Nc1ccc(OC[C@H](O)CNC(C)(C)C)c(C(C)=O)c1	-4.6%	/	/	/	-14.5%	/
O=C(NCC1CCCO1)c1ccc2nc(N3CCCCC3)sc2c1 (stereo not given)	-21.2%	?	-8.3%	?	11.0%	86.4
Cc1ccccc1-n1nnnc1SCc1csc(-c2ccccc2)n1	-16.9%	-14.6%	-9.2%	7.94µM*	?	-19.5
COc1cccc(-n2nc(C#N)c(Cl)cc2=O)c1	-173.0%	/	-4.3%	-4.7%	3.55µM*	/
Cc1ccc(/C=C/C(=O)NCc2cccs2)o1	4.8%[10 µM]	/	1.2%	3.98µM*	?	/
O=C(O)c1cccc(COc2ccc(CO)cc2Cl)c1	-35.6%[10 µM]	-22.0%	0.3%	12.4%	/	7.8
O=C(CN1C(=O)C(c2ccc(F)cc2)=NC12CCCC2)Nc1ccc(F)cc1	-77.3%	/	7.0%	?	?	/
Cn1ccnc1SCC(=O)Nc1ccc2nc(SCC(=O)NC3CC3)sc2c1	-5.6%	14.1µM*	4.7%	3.55µM*	15.1%	?
COc1ccc(C2CC(=O)C3=C(C2)Nc2ncnn2C3c2ccccc2C)cc1 (stereo not given)	-15.1%[0.074 µM]	-6.0%	-3.0%	?	-17.4%	34.9
Cc1[nH]nc(SCC(=O)NCCc2ccccc2)c1[N+](=O)[O-]	-2.6%	/	-6.5%	1.6%	1.5%[9.22 µM]	/
CCN(CC)c1ccc(/C=N/N2CCN(Cc3ccccc3Cl)CC2)c(O)c1	-1.7%[10 µM]	/	-5.3%	/	-6.6%[9.22 µM]	/
N=c1sccn1CC(=O)Nc1cccc(Oc2ccccc2)c1	-26.2%[10 µM]	-10.1%	8.3%	?	-13.3%	14.7
CCCCCCCC[n+]1cccc(C(=O)N(CC)CC)c1	/	-7.6%	-1.8%	4.1%	-15.3%	-123.8*
CN(C)c1ccc(N=Cc2ccco2)cc1	-19.2%	-29.2%	-2.1%	5.01µM*	0.6%[9.22 µM]	-22.5
O=C(NNc1ccccc1)C(=O)NNS(=O)(=O)c1ccc(CCCl)cc1	-0.3%[10 µM]	/	2.2%	6.31µM*	-2.8%[9.22 µM]	/
CCCCCCCCCCCCCC[n+]1ccc(C)cc1	-97.4%	/	/	/	22.4µM*	/
COc1ccc(NC(=O)Nc2cccs2)cc1OC	-55.3%	-7.1%	9.2%	22.4µM*	18.7%[9.22 µM]	10.4
O=C(O)[C@@H]1CS[C@@]2(CCCN(Cc3ccccc3)C2)N1	5.7%[10 µM]	0.9%	3.0%[14.2 µM]	-9.3%[13.5 µM]	/	/
O=C1CC(N2CCN(c3cccc(C(F)(F)F)c3)CC2)C(=O)N1c1ccccc1F (stereo not given)	-6.8%	-14.2%	0.9%	20µM*	5.1%	30.3
CC(=O)c1c[nH]c2ccc(C)cc2c1=O	-6.1%	-26.8%	17.7%	-4.6%	-14.3%	-86.7*
CCOC(=O)C1C(=O)C=C(c2ccc(Br)cc2)CC1c1ccco1 (stereo not given)	-23.1%	-13.9%	-12.8%	15.8µM*	-24.8%	-6.9
CC(C)C(=O)NC(=S)Nc1sc2c(c1C(N)=O)CCCC2	/	14.1µM*	4.3%	7.08µM*	-7.9%	-109.0*
CC1CCN(C(c2cccs2)c2nnnn2Cc2ccccc2)CC1 (stereo not given)	4.6%	-19.1%	24.9%	2µM*	12.4%[9.22 µM]	-4.9
C=CCSC1=Nc2sccc2C2=NC(=O)CN12	28.5%	-9.2%	17.0%	14.1µM*	-6.7%	79.6
Cc1ccccc1OCC(O)Cn1c(Br)nc2c1c(=O)[nH]c(=O)n2C (stereo not given)	-19.6%	/	5.6%	-13.9%	0.0%	/
